A short description of test [1]: BSK_3C_TissueFactor: BioMAP Diversity Plus: 3C Assay for Tissue Factor Biomarker Activity (AID 2282997). To be noted: BioMAP 3C HUVEC, tissue factor biomarker readout; actives raise or lower the signal. An outline of the steps: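 Dosing of human umbilical vein endothelial cells preceded a 24 h incubation. Tissue Factor was then read by ELISA, with increases and decreases both scored relative to DMSO controls.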

Test [2] is described as follows: BSK_3C_VCAM1: BioMAP Diversity Plus: 3C Assay for Vascular cell adhesion molecule 1 (VCAM1) Biomarker Activity (AID 2282999). To be noted: BioMAP 3C HUVEC, VCAM1 ELISA, cytokine-stimulated; actives raise or lower the signal. An outline of the steps:
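Human umbilical vein endothelial cells were dosed with compound for 24 h, after which cell-surface VCAM-1 was quantified by ELISA. Bidirectional curve fitting used DMSO as negative control and activity baseline.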

Read-out in test [3]: Monokine induced gamma interferon (MIG), CXCL9 (gene 4283)
In words: BSK_3C_MIG: BioMAP Diversity Plus: 3C Assay for Monokine induced gamma interferon (MIG) Biomarker Activity (AID 2283021).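 For AC50: MIG protein level measured by immunoassay in the treated endothelial cultures.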 The following applies: primary human endothelial cells (HUVEC); actives raise or lower the signal. In short, it runs like this: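 Primary human umbilical vein endothelial cells in the 3C system were exposed to chemical for 24 h, after which MIG was quantified by ELISA. Activity was fitted bidirectionally against DMSO as negative control and baseline.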

Read-out in test [4]: Monokine induced gamma interferon (MIG), CXCL9 (gene 4283)
In words: BSK_BE3C_MIG: BioMAP Diversity Plus: BE3C Assay for Monokine induced gamma interferon (MIG) Biomarker Activity (AID 2283035). To be noted: primary human bronchial epithelial cells; actives raise or lower the signal. An outline of the steps: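 ELISA read-out of MIG in human lung bronchial epithelial primary cultures, 24 h post-dosing. Bidirectional curve fit vs DMSO baseline.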

Read-out in test [5]: Transforming growth factor beta 1 (TGFb1), TGFB1 (gene 7040)
The experiment in a line: BSK_BE3C_TGFb1: BioMAP Diversity Plus: BE3C Assay for Transforming growth factor beta 1 (TGFb1) Biomarker Activity (AID 2283036). The following applies: primary human bronchial epithelial cells; actives raise or lower the signal. An outline of the steps: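 Human primary bronchial epithelial cells (BE3C system) were dosed with chemical and TGF-b1 levels measured by ELISA at 24 h. Activity was fitted bidirectionally relative to DMSO negative control as baseline.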

Read-out in test [6]: Plasminogen activator inhibitor-1 (PAI1), SERPINE1 (gene 5054)
The experiment in a line: BSK_BE3C_PAI1: BioMAP Diversity Plus: BE3C Assay for Plasminogen activator inhibitor-1 (PAI1) Biomarker Activity (AID 2283037). The following applies: primary human bronchial epithelial cells; actives raise or lower the signal. In short, it runs like this:
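Human primary bronchial epithelial cells were exposed to chemical for 24 h, then PAI-1 was quantified by ELISA. Activity was fitted bidirectionally relative to the DMSO negative control baseline.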

Read-out in test [7]: urokinase plasminogen activator (uPA), PLAU (gene 5328)
The experiment in a line: BSK_BE3C_uPA: BioMAP Diversity Plus: BE3C Assay for urokinase plasminogen activator (uPA) Biomarker Activity (AID 2283038).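 Note: uPA protein level quantified by ELISA in cell cultures; uPA read one day after compound addition.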 The following applies: primary human bronchial epithelial cells; actives raise or lower the signal. In short, it runs like this:
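ELISA for uPA on human primary bronchial epithelial cultures 24 h post-treatment, gain or loss against DMSO. Parallel SRB staining (0.1% after 10% TCA fixation, 560 nm) assessed overt cytotoxicity.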

Read-out in test [8]: Tissue plasminogen activator (tPA), PLAT (gene 5327)
The experiment in a line: BSK_BE3C_tPA: BioMAP Diversity Plus: BE3C Assay for Tissue plasminogen activator (tPA) Biomarker Activity (AID 2283041).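 Note: tPA level quantified by ELISA one day after compound addition.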 The following applies: primary human bronchial epithelial cells; actives raise or lower the signal. An outline of the steps:
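Human primary bronchial epithelial cells were dosed with chemical and tPA biomarker levels measured by ELISA 24 hours later. Activity was fitted bidirectionally against DMSO as negative control and baseline.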

Read-out in test [9]: serum amyloid A (SAA), SAA1 (gene 6288)
The experiment in a line: BSK_CASM3C_SAA: BioMAP Diversity Plus: CASM3C Assay for serum amyloid A (SAA) Biomarker Activity (AID 2283049).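 Note: SAA protein level quantified by ELISA.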 The following applies: primary human coronary artery smooth muscle cells; actives raise or lower the signal.

Read-out in test [10]: Vascular cell adhesion molecule 1 (VCAM1), VCAM1 (gene 7412)
In words: BSK_CASM3C_VCAM1: BioMAP Diversity Plus: CASM3C Assay for Vascular cell adhesion molecule 1 (VCAM1) Biomarker Activity (AID 2283055).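 Note: VCAM-1 protein level quantified by ELISA on the cells.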 The following applies: primary human coronary artery smooth muscle cells; actives raise or lower the signal.

Read-out in test [11]: Collagen III, COL3A1 (gene 1281)
The experiment in a line: BSK_hDFCGF_CollagenIII: BioMAP Diversity Plus: hDFCGF Assay for Collagen III Biomarker Activity (AID 2283056). To be noted: primary human foreskin fibroblasts; actives raise or lower the signal. An outline of the steps: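 ELISA readout of Collagen III in human dermal (foreskin) fibroblasts, taken 24 h post-treatment. Gain or loss relative to DMSO vehicle fitted in both directions.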

Read-out in test [12]: Macrophage colony-stimulating factor (MCSF), CSF1 (gene 1435)
In words: BSK_hDFCGF_MCSF: BioMAP Diversity Plus: hDFCGF Assay for Macrophage colony-stimulating factor (MCSF) Biomarker Activity (AID 2283060). The following applies: primary human foreskin fibroblasts; actives raise or lower the signal. In short, it runs like this:
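M-CSF levels read by ELISA at 24 h post-dosing in human skin fibroblasts. Parallel cultures stained with SRB assessed cytotoxicity at the same time point; response fitted in both directions against the DMSO baseline.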

Read-out in test [13]: Interleukin-1 alpha (IL1a), IL1A (gene 3552)
The experiment in a line: BSK_KF3CT_IL1a: BioMAP Diversity Plus: KF3CT Assay for Interleukin-1 alpha (IL1a) Biomarker Activity (AID 2283070). The following applies: primary human keratinocytes with fibroblasts; actives raise or lower the signal. In short, it runs like this:
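Human keratinocyte plus foreskin fibroblast primary co-culture, sampled 24 h after chemical dosing. IL-1a measured by ELISA; responses fitted bidirectionally against DMSO baseline (negative control), so gain or loss of signal both count.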

Read-out in test [14]: TIMP metallopeptidase inhibitor 2 (TIMP2), TIMP2 (gene 7077)
The experiment in a line: BSK_KF3CT_TIMP2: BioMAP Diversity Plus: KF3CT Assay for TIMP metallopeptidase inhibitor 2 (TIMP2) Biomarker Activity (AID 2283071). The following applies: primary human keratinocytes with fibroblasts; actives raise or lower the signal. An outline of the steps: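 Human primary keratinocyte/foreskin fibroblast co-culture dosed with chemical and sampled at 24 h. TIMP-2 levels quantified by ELISA; bidirectional fitting against DMSO negative control as baseline.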

Read-out in test [15]: Matrix Metallopeptidase 9 (MMP9), MMP9 (gene 4318)
The experiment in a line: BSK_KF3CT_MMP9: BioMAP Diversity Plus: KF3CT Assay for Matrix Metallopeptidase 9 (MMP9) Biomarker Activity (AID 2283074).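 For AC50: MMP9 protein level quantified by ELISA in the co-culture.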 To be noted: primary human keratinocytes with fibroblasts; actives raise or lower the signal. An outline of the steps:
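Keratinocyte plus foreskin fibroblast human primary skin co-culture was dosed with chemical and MMP-9 was quantified by ELISA 24 h later. Bidirectional curve fitting used DMSO as negative control and activity baseline.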

Read-out in test [16]: Tumor necrosis factor (Homo sapiens) (UniProt P01375)
In words: BSK_LPS_TNFa: BioMAP Diversity Plus: LPS Assay for Tumour Necrosis Factor alpha (TNFa) Biomarker Activity (AID 2283085).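 For AC50: TNFa protein level quantified by ELISA in the co-culture.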 The following applies: primary human HUVEC with PBMC; actives raise or lower the signal. An outline of the steps: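 Human umbilical vein endothelial cells co-cultured with PBMC were exposed to test chemical and TNFa measured by ELISA 24 h after dosing. Bidirectional curve fitting was done relative to DMSO as negative control and baseline.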

Read-out in test [17]: CD38, CD38 (gene 952)
In words: BSK_SAg_CD38: BioMAP Diversity Plus: SAg Assay for CD38 Biomarker Activity (AID 2283087). The following applies: primary human HUVEC with PBMC; actives raise or lower the signal. An outline of the steps: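 Fluorescence ELISA of cell-surface CD38 served as the read-out, with either increase or decrease fitted against DMSO controls. Cells were a human umbilical vein endothelium plus PBMC co-culture under SEB/TSST-1 stimulation, measured 24 h after dosing.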

Read-out in test [18]: CD69, CD69 (gene 969)
In words: BSK_SAg_CD69: BioMAP Diversity Plus: SAg Assay for CD69 Biomarker Activity (AID 2283089).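 For AC50: cell surface CD69 protein quantified by ELISA with fluorescence detection.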 To be noted: primary human HUVEC with PBMC; actives raise or lower the signal. In short, it runs like this:
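Values derive from bidirectional fitting relative to DMSO vehicle. Cells: umbilical vein endothelium plus peripheral blood mononuclear cells, treated 24 h before fluorescent ELISA for CD69.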

Read-out in test [19]: E-selectin (Homo sapiens) (UniProt P16581)
The experiment in a line: BSK_SAg_Eselectin: BioMAP Diversity Plus: SAg Assay for Eselectin Biomarker Activity (AID 2283091). The following applies: primary human HUVEC with PBMC; actives raise or lower the signal. In short, it runs like this: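 Cell-surface E-selectin is read by ELISA at 24 h in the SAg co-culture of HUVEC and PBMC. Curves are fitted in both directions relative to DMSO. Parallel SRB total-protein staining tracks overt toxicity.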

Test [20] can be described thus: BSK_SAg_PBMCCytotoxicity: PBMC Cytotoxicity Assessment in the BioMAP Diversity Plus: SAg Assay (AID 2283093).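 For AC50: PBMC superantigen activated with SEB plus TSST-1 one hour after compound addition.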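 Note: PBMC viability measured as Alamar Blue reduction fluorescence at 546/580 nm; fitted both ways against DMSO so a hit may be loss or gain of signal.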 The following applies: primary human HUVEC with PBMC. In short, it runs like this: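 Human umbilical vein endothelial cells co-cultured with PBMC; PBMC (75,000/well) pre-treated with compound 1 h, then activated with SEB and TSST-1 (20 ng/mL final each) for 90 h. Alamar Blue added 6 h, fluorescence 546/580 nm; bidirectional fit versus DMSO.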

The structures appear in SMILES notation. Active and inactive are the calls of the source. Rule for the calls: active = hit-call score of the fitted dose curve at least 0.9, where 1 is the maximum; inactive = score below 0.9.

Sequence of Tumor necrosis factor (Homo sapiens) (P01375 whole entry, looked up): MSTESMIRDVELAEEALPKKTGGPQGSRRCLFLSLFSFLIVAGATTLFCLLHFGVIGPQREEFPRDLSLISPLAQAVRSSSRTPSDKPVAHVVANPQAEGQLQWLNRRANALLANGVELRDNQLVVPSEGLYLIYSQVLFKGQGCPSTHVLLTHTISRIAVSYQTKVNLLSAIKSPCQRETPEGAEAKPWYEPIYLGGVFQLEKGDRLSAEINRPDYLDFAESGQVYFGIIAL
Sequence of E-selectin (Homo sapiens) (P16581 whole entry, looked up): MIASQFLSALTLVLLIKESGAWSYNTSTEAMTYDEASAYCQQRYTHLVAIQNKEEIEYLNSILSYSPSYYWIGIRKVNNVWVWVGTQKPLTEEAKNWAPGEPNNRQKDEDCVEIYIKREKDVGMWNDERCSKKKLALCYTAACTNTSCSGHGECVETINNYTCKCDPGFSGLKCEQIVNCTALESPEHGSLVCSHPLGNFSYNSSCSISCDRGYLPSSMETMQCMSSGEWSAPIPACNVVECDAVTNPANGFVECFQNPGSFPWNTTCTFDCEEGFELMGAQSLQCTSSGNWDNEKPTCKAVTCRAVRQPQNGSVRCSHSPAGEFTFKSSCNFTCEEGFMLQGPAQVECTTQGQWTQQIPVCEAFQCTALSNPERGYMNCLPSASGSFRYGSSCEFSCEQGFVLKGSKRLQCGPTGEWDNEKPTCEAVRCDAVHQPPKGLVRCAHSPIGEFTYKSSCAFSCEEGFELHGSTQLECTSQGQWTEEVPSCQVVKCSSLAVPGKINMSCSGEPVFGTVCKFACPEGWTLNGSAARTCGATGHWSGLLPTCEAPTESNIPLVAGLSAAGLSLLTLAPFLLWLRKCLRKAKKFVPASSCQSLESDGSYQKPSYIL

In the case of `Oc1cc(Cl)ccc1Cl`, the result in test [1], in [2], in [3], in [4], in test [5] and in [6] was inactive. Also, the outcome in [7], in [8], in test [9], in test [10], in [11] and in [12] was inactive. The result in test [13], in [14], in test [15], in test [16], in test [17] and in test [18] was inactive. Further, the outcome in test [19] and in [20] was inactive.

For `O=P1(NCCCl)OCCCN1CCCl` (stereo not given), the outcome in test [1], in test [2], in [3], in test [4], in test [5] and in test [6] was inactive. Also, the result in [7], in test [8], in [9], in test [10], in test [11] and in [12] was inactive. Further, the result in [13], in test [14], in [15], in test [16], in test [17] and in [18] was inactive. Moreover, the result in test [19] and in [20] was inactive.

On to `CC(C)(c1cc(Cl)c(O)c(Cl)c1)c1cc(Cl)c(O)c(Cl)c1`, for which the AC50 was 24.2 µM (active) in test [1]; 13.4 µM (active) in test [2]; 28.9 µM (active) in test [3]; 7.45 µM (active) in [4]; 32.1 µM (active) in test [9]; 20 µM (active) in [10]. For the same compound, the AC50 in test [11] was 29.6 µM (active); in [12] it was 12.2 µM (active); in test [13] it was 9.44 µM (active); in [14], 5.51 µM (active); in test [15] it was 8.32 µM (active); in [16], 31.4 µM (active). For the same compound, the AC50 was 26.6 µM (active) in [17], 26.3 µM (active) in test [18], 23.5 µM (active) in [19] and 36.3 µM (active) in test [20]. Moreover, the result in test [5], in [6], in test [7] and in test [8] was inactive.

The values are drawn from PubChem BioAssay (EPA / NIEHS).
